{"source": "PubChem BioAssay (NCI)", "note": "This is part of a sample that, as a whole, favours compounds with a hit. Of some 83,000 tested, about 20% had one in any assay.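 Single-dose data. Exposure time 48 hours. Values below 10 considered active.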 Calls of active or inactive are those of the source."}
{"system": "OVCAR-8 ovarian", "test": "NCI-60 one-dose screen, 48 h (100 = growth as untreated, 0 = no growth, -100 = all killed)", "details": "10 µM unless noted"}
{"smiles": "O=C(N/N=C/c1ccncc1)c1ccc(C(F)(F)F)nc1Nc1cccc(C(F)(F)F)c1", "growth": "-4.88% (active)"}
{"smiles": "COC(=O)[C@]12CC[C@@H](C)[C@H](C)[C@@H]1C1=CC[C@@H]3[C@@]4(C)C(C=O)=C[C@@](C)(COC(C)=O)[C@@H]4C(=O)C[C@@]3(C)[C@]1(C)CC2", "growth": "41.5% (inactive)"}
{"smiles": "O=C(Nc1ccccc1)Nc1cccc(Oc2nnc(Cl)c3ccccc23)c1", "growth": "15.5% (inactive)"}
{"smiles": "N#Cc1c(-c2ccccc2)cc(-c2ccc(Nc3nc(Nc4ccc(F)cc4)nc(Nc4ccc(F)cc4)n3)cc2)nc1N", "growth": "97.2% (inactive)"}
{"smiles": "CCn1c(C)nc2cc(C(N)=O)ccc21", "growth": "96.2% (inactive)"}
{"smiles": "O=C(/C=C/c1ccco1)c1ccc(Nc2nc(Nc3ccc(F)cc3)nc(Nc3ccc(Cl)cc3)n2)cc1", "growth": "87.9% (inactive)"}
{"smiles": "CC/C=C\\C[C@H](O)C/C=C1/C(=O)C=C[C@@H]1C/C=C\\CCCC(=O)OC", "growth": "-6.94% (active)"}
{"smiles": "N#Cc1c(-c2cccc(Cl)c2)cc(-c2cccc(Cl)c2)[nH]c1=O", "growth": "87.3% (inactive)"}
{"smiles": "O=C1CC(N2C(=O)/C(=C/C(Cl)=C\\c3ccc([N+](=O)[O-])cc3)SC2=S)C(=O)N1c1ccc(O)cc1", "note": "(configuration not stated)", "growth": "11.6% (inactive)"}
{"system": "OVCAR-5 ovarian", "test": "NCI-60 one-dose screen, 48 h (100 = growth as untreated, 0 = no growth, -100 = all killed)", "details": "10 µM unless noted"}
{"smiles": "CC1CC2Oc3ccc(Cl)cc3C(=O)N2O1", "note": "(configuration not stated)", "growth": "98.7% (inactive)"}
{"smiles": "COc1cccc(C(=O)NCCNc2cc(-c3cn(-c4ccccc4)nc3-c3cccc(OC)c3)ccn2)c1", "growth": "91.7% (inactive)"}
{"smiles": "CN(C)c1ccc(-c2ccc3[nH]c(=O)nc(-c4ccccc4)c3c2)cn1", "growth": "65.9% (inactive)"}
{"smiles": "CCN(CC)CCCCCCNc1cc(OC)c(Cl)c2cccnc12", "growth": "83% (inactive)"}
{"smiles": "NC(=N\\N=C/c1ccccc1[N+](=O)[O-])/C(N)=N\\N=C/c1ccccc1[N+](=O)[O-]", "growth": "109% (inactive)"}
{"smiles": "C[n+]1cc2cc(C(N)=O)[nH]c3c(=N)c(Cl)c(N)c1c23", "growth": "62% (inactive)"}
{"smiles": "COc1ccc(C2=Nc3c(N)ncnc3NC(c3ccc4c(c3)OCO4)C2)cc1", "note": "(configuration not stated)", "growth": "72.9% (inactive)"}
{"smiles": "CCN(CC)CCN1C(=O)c2c(c(C)c3c(oc4cc(O)ccc43)c2C)C1=O", "growth": "-38.5% (active)"}
{"smiles": "O=C(Nc1ccccc1Cl)Oc1ccc(-c2ccccc2)cc1", "growth": "98.9% (inactive)"}
{"smiles": "O=C1/C(=C/c2ccc(F)cc2)C=C(c2ccccc2)N1CCc1ccccc1", "growth": "78.7% (inactive)"}
{"smiles": "Cc1cc(Cl)ccc1Nc1nc(C(F)(F)F)ccc1C(=O)N/N=C/c1ccc(N(C)C)cc1", "growth": "43.2% (inactive)"}
{"smiles": "CCN1CCN(c2cc(C)nc(NCc3cc(Nc4ccnc5cc(Cl)ccc45)ccc3F)n2)CC1", "growth": "56% (inactive)"}
{"smiles": "CCN(CC)CCN1CC(O)=C(c2nc(-c3ccc(Cl)cc3)cs2)C1=N", "growth": "66.4% (inactive)"}
{"smiles": "CC(=O)n1c(-c2ccc(Cl)cc2)nc2c(c1=O)C(c1ccc(Cl)cc1)c1sc3c(Cl)cccc3c1O2", "note": "(configuration not stated)", "growth": "-3.95% (active)"}
{"smiles": "CCN(CC)CCn1nc2c3c(cccc3c1=O)-c1ccccc1-2", "growth": "33.9% (inactive)"}
{"smiles": "Cc1cc(Cl)nc(NCc2cc(Nc3ccnc4cc(Cl)ccc34)ccc2F)n1", "growth": "107% (inactive)"}
{"smiles": "O=C(NCCCNc1cc(-c2cn(-c3ccccc3)nc2-c2cccc(O)c2)ccn1)c1ccccc1", "growth": "63.3% (inactive)"}
{"smiles": "COc1ccc(-c2cc(-c3cc(OC)ccc3OC)nc(SCC(=O)c3ccccc3)c2C#N)cc1", "growth": "103% (inactive)"}
{"smiles": "Nc1cc2c3c(cccc3c1)C(=O)N(CCN1CCCC1)C2=O", "growth": "65.6% (inactive)"}
{"smiles": "COc1ccc(-c2csc(C3=C(O)CN(CCCN4CCCC4=O)C3=N)n2)cc1OC", "growth": "94.2% (inactive)"}
{"smiles": "CCCCn1c(=O)c2c(nc(NCCc3ccc(O)c(O)c3)n2CCC)n(CCCC)c1=O", "growth": "97.9% (inactive)"}
{"smiles": "N#C/C(=C/C=C/c1cccc(Cl)c1)S(=O)c1ccccc1", "note": "(configuration not stated)", "growth": "-45.1% (active)"}
{"smiles": "O=C1OC(c2nc3ccccc3s2)=C/C1=C\\c1ccc(O)cc1", "growth": "85.5% (inactive)"}
{"smiles": "CC/C=C\\CCC/C=C1/C(=O)C=C[C@@H]1C/C=C\\CCCC(=O)O", "growth": "72.6% (inactive)"}
{"smiles": "CC(=O)C(C)Cc1cc2c(cc1C)C(C)(C)CCC2(C)C", "note": "(configuration not stated)", "growth": "98.6% (inactive)"}
{"smiles": "O=[N+]([O-])c1ccc(C2CC(c3ccccc3)=Nc3ccccc3S2)cc1", "note": "(configuration not stated)", "growth": "113% (inactive)"}
{"smiles": "COc1ccc(-c2nc3c(c(=O)n2C(C)=O)C(c2ccc(Cl)cc2)c2sc4c(Cl)cccc4c2O3)cc1", "note": "(configuration not stated)", "growth": "-13.8% (active)"}
{"smiles": "FC(F)(F)c1cc(Nc2ccc3cc(OCCCN4CCOCC4)ccc3n2)ccc1Cl", "growth": "59.1% (inactive)"}
{"smiles": "CC(C)CCC[C@@H](C)[C@H]1CC[C@H]2[C@@H](Nc3ccc(O)cc3)CCC[C@]12C", "growth": "114% (inactive)"}
{"smiles": "O=C(N/N=C/c1ccncc1)c1ccc(C(F)(F)F)nc1Nc1cccc(C(F)(F)F)c1", "growth": "24.7% (inactive)"}
{"smiles": "COC(=O)[C@]12CC[C@@H](C)[C@H](C)[C@@H]1C1=CC[C@@H]3[C@@]4(C)C(C=O)=C[C@@](C)(COC(C)=O)[C@@H]4C(=O)C[C@@]3(C)[C@]1(C)CC2", "growth": "68.8% (inactive)"}
{"smiles": "O=C(Nc1ccccc1)Nc1cccc(Oc2nnc(Cl)c3ccccc23)c1", "growth": "86.3% (inactive)"}
{"smiles": "N#Cc1c(-c2ccccc2)cc(-c2ccc(Nc3nc(Nc4ccc(F)cc4)nc(Nc4ccc(F)cc4)n3)cc2)nc1N", "growth": "70.9% (inactive)"}
{"smiles": "CCn1c(C)nc2cc(C(N)=O)ccc21", "growth": "92.6% (inactive)"}
{"smiles": "O=C(/C=C/c1ccco1)c1ccc(Nc2nc(Nc3ccc(F)cc3)nc(Nc3ccc(Cl)cc3)n2)cc1", "growth": "64.9% (inactive)"}
{"smiles": "CC/C=C\\C[C@H](O)C/C=C1/C(=O)C=C[C@@H]1C/C=C\\CCCC(=O)OC", "growth": "27.1% (inactive)"}
{"smiles": "N#Cc1c(-c2cccc(Cl)c2)cc(-c2cccc(Cl)c2)[nH]c1=O", "growth": "101% (inactive)"}
{"smiles": "O=C1CC(N2C(=O)/C(=C/C(Cl)=C\\c3ccc([N+](=O)[O-])cc3)SC2=S)C(=O)N1c1ccc(O)cc1", "note": "(configuration not stated)", "growth": "-56.5% (active)"}
